# A selection: hits, their analogues and other compounds. The true share with any hit is near 19%.
# DT40 TDP1 CPT = DT40-hTDP1 cell growth loss with CPT | chicken DT40 Tdp1-/-;hTDP1 cells + 20 nM CPT, ATP luminescence, 48 h | Potency, µM (top dose mostly 46.2 µM), inactives show at the top dose activity change, negative = growth inhibition, hits mostly inhibitors | hit rate 12% among 420,000 | AID 686979; further: potency means the concentration at half of the fitted maximal effect; nearly all actives have a fitted effect of over 55% in size
#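 Cell growth measured by CellTiter-Glo luminescence after a minimum 48 h, 37 C compound exposure with 20 nM CPT in Tdp1-knockout DT40 cells stably expressing hTDP1, seeded 400/well; qHTS titration format.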
# HT1080-NT tox = kills 2HG-producing HT-1080-NT fibrosarcoma cells; Potency, µM (highest dose often 46.1 µM), for the others: at the highest dose activity, negative = less viability, actives largely listed as cytotoxic; HT-1080-NT fibrosarcoma viability, CellTiter-Glo ATP luminescence, 48 h; hit rate 1.6% among 360,000;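 further: NT is the 2HG producing partner of a matched IDH1 knockdown line; potency means the concentration at half of the fitted maximal effect; 0% = DMSO-treated cells and -100% = media-only wells without cells; nearly all actives have a fitted effect of over 55% in size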
#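 Read-out is CellTiter-Glo luminescence after 10 minutes at room temperature, following 48 hours' compound treatment of HT-1080-NT cells (750 cells/well, RPMI, 5% FBS, 37 degrees C).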
# HT1080 IDH1KD tx = HT-1080 IDH1 knockdown cell toxicity (counter line); hit rate 2% among 360,000; Potency, µM (series often up to 46.1 µM), for inactives: at the top dose activity, negative = toxicity, actives largely listed as cytotoxic; AID 686971; HT-1080 IDH1 knockdown viability, ATP luminescence, 48 h;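 further: potency means the concentration at half of the fitted maximal effect; 0% = DMSO wells and -100% = cell-free medium wells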
#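 In this qHTS, HT-1080 cells depleted of IDH1 are exposed for 48 h at 37 °C to compound titrations. Toxicity is scored from CellTiter-Glo luminescence, with DMSO as full viability and medium alone as none.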
# IL-1B inflam inh = inflammasome signaling inhibition, IL-1 beta readout. THP-1 LPS/ATP IL-1B secretion, AlphaLISA, 16 h; stronger effect = lower value. hit rate 4.7% among 360,000. activity change, % at 57.5 µM; in the data active means activity change below about -50%; inconclusive means mostly about -30% to -49%
#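 Secreted IL-1B measured by AlphaLISA bead assay after 16 h compound exposure of THP-1 cells; compounds (final up to 57.5 uM) added 1 h before LPS (250 ng/mL) and ATP (1.25 mM) stimulation; lower signal means less secretion.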
# DT40 TDP1 no CPT = qHTS for Inhibitors of human tyrosyl-DNA phosphodiesterase 1 (TDP1): qHTS in cells in absence of CPT; DT40 Tdp1-/- hTDP1 cells, no CPT, ATP luminescence, 48 h; Potency, µM (top dose mostly 46.2 µM), for the others: top-dose activity change, negative = growth inhibition, usual class: inhibitors; hit rate 15% among 420,000; further: potency means the concentration at half of the fitted maximal effect; nearly all actives have a fitted effect of over 55% in size
#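 Compound effects on proliferation are scored in DT40 Tdp1-/-;hTDP1 cells in the absence of CPT. ATP levels (CellTiter-Glo luminescence) are recorded after a ≥48 hr, 37 °C incubation.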
# Starred values were filed as active, the others as inactive; i = inactive; ? = inconclusive; . = no result given; ! = a repeat was not active; [ ] = another dose, or the depositor's remark. Unless noted, the call rests on the fitted dose curve; in most records, active means well fitted curve in the direction sought with a large enough effect; inconclusive means small, poorly fitted or top-dose-only effect, or another doubt; inactive means no such curve, though single readings can be large; an effect the other way counts as inactive or inconclusive. Unless noted, on the % scale 0 is the no-effect control and ±100 the full control effect.
SMILES,DT40 TDP1 CPT,HT1080-NT tox,HT1080 IDH1KD tx,IL-1B inflam inh,DT40 TDP1 no CPT
CCOC(=O)N1CCN(Cc2nc3cc(NC(=O)CC(C)C)ccc3n2CC)CC1,15µM*,-29%,?,-17,9.2µM*
CCN(CC)CCNS(=O)(=O)c1ccc(OC)c(Br)c1,4%,10%,12%,0,-7%
C=C(C)C(=O)OCC(O)COc1ccc(C(C)(C)c2ccc(OCC(O)COC(=O)C(=C)C)cc2)cc1 (stereo unspecified),16µM*,?,?,-64*,21µM*
CCCNC(=O)C1CCC(Cn2c(=O)c3sccc3n(CC(=O)Nc3ccccc3C)c2=O)CC1 (stereo unspecified),4%,.,.,.,0%
CC(NC(=O)c1ccc([N+](=O)[O-])cc1Cl)C1CC2CCC1C2 (stereo unspecified),?,-6%,-10%,-23,?
COc1ccc(C)cc1NC(=O)c1cc(S(=O)(=O)N2CCC(C)CC2)ccc1F,16µM*,.,.,.,21µM*
CC(=O)N1CCCc2cc(S(=O)(=O)N(Cc3ccccc3)C(C)C)ccc21,15µM*,.,.,.,16µM*
COc1cc(OC)c(NC(=O)c2cc(C)nc3c2c(C)nn3-c2ccc(C)cc2)cc1Cl,-26%,.,.,.,-29%
CCOC(=O)Nc1cccc2ccccc12,5%,3%,2%,11,-8%
COc1ccc(NC(=O)COC(=O)c2cc(C)oc2C)c([N+](=O)[O-])c1,-26%,8%,12%,-7,?
CCOC(=O)C1(Cc2ccccc2)CCN(Cc2cccc(OC)c2O)CC1,?,-3%,-11%,-50*,?
O=C(COC(=O)c1ccc(CO)cc1)NCc1cccs1,-2%,13%,11%,0,-8%
Cc1ccccc1C(=O)Nc1sc2c(c1C(=O)N1CCC(C)CC1)CCC(C)C2 (stereo unspecified),15µM*,.,.,.,21µM*
Cc1ccc(CSC2=Nc3ccccc3C3=NC(CC(=O)NCc4cccs4)C(=O)N23)cc1 (stereo unspecified),16µM*,.,.,.,16µM*
Cc1sc2ncnc(N3CCC(C(=O)Nc4cc(C(F)(F)F)ccc4OCC(F)(F)F)CC3)c2c1C,?,-9%,-10%,-56*,18µM*
CCCCC[C@H](O)/C=C/[C@H]1C(=O)C=C[C@@H]1C/C=C\CCCC(=O)O,12%[4.12 µM],.,.,.,14%[4.12 µM]
COc1ccc(Nc2nc(NCCN3CCOCC3)nc(Nc3ccc(OC)cc3)n2)cc1,11µM*,-29%,-13%,-91*,14µM*
Cc1ccc(C)c(Cn2nc(-c3cc(C)ccc3C)ccc2=O)c1,?,?,18µM*,?,21µM*
CCn1c(N2CCN(C(c3ccccc3)c3ccccc3)CC2)nc2c1c(=O)[nH]c(=O)n2C,12%,-6%,17%,29,1%
CCOC(=O)c1c(NC(=O)CN2CCOCC2)sc2c1CCCC2,?,-1%,-3%,7,21µM*
CCc1ccc(OCc2nc(-c3ccc(OC)c(OC)c3)no2)c(Br)c1,-27%,.,.,.,?
Cc1cc(-c2nnc3n2N=C(c2ccccc2Br)CS3)n[nH]1,7%,-14%,-6%,.,?
COC(=O)[C@]12CCCCC=C1N(Cc1ccc(Cl)cc1Cl)C(=O)[C@H](CC(=O)NCc1ccc(OC)c(OC)c1)C2,?,?,13µM*,-13,?
O=C(Cn1c(=O)n(-c2ccc(Cl)cc2)c(=O)c2sc3ccccc3c21)NC1CCCC1,13µM*,.,.,.,18µM*
CCCc1cnc(Nc2nc(C(N)Cc3ccc(OC)cc3)cs2)nc1 (stereo unspecified),?,21µM*,?,?,?
CCN(CC)C(=O)Oc1c(Cl)cc(Cl)c2cccnc12,18%,-6%,-14%,-1,?
